# About 79,000 compounds went through this panel and 15% of them were active in at least one assay; those are over-represented in the sample as a whole. A number with no mark means an inactive call. Active and inactive are the calls of the source. No stated cut-off is given here; in the data, active means growth inhibition above about 70%; inactive means the rest.
# Columns and labels:
# [1] = NCI Yeast Anticancer Drug Screen. Data for the rad50 strain (AID 155);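 further: 0% = growth of vehicle-only cultures of the same strain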; conditions: S. cerevisiae rad50 strain growth inhibition, hits give high values
# Outline: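 Growth of the mutant yeast was measured after compound exposure and referenced to vehicle-treated cultures.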
# [2] = NCI Yeast Anticancer Drug Screen. Data for the mec2-1 strain (AID 157); conditions: S. cerevisiae mec2-1 strain, hits give high values
# Outline: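 Test agents were screened against the mec2-1 yeast strain, with defined DNA repair or cell cycle alteration. Growth was scored as inhibition against vehicle-only controls.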
# [3] = NCI Yeast Anticancer Drug Screen. Data for the sgs1 mgt1 strain (AID 161);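 further: 0% = growth of cultures given vehicle only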; conditions: S. cerevisiae sgs1 mgt1 strain, hits give high values
# Outline: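 Inhibition of yeast growth, normalised to vehicle-treated controls, is reported for a strain bearing genetic alterations in DNA damage repair.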
# [4] = NCI Yeast Anticancer Drug Screen. Data for the bub3 strain (AID 167); conditions: S. cerevisiae bub3 mutant strain, hits give high values
# Outline: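 Whole-cell yeast assay. The mutant strain was incubated with compounds, and growth inhibition was determined by comparison with vehicle-treated cells.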
# [5] = NCI Yeast Anticancer Drug Screen. Data for the mlh1 rad18 strain (AID 175); conditions: S. cerevisiae mlh1 rad18 strain growth inhibition, hits give high values
# Outline: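 In this whole-cell yeast screen, a strain with altered DNA damage repair is challenged with compound, and its growth is measured against matched vehicle-treated controls.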
# [6] = NCI Yeast Anticancer Drug Screen. Data for the cln2 rad14 strain (AID 165);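 further: 0% = growth equal to vehicle treated cultures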; conditions: S. cerevisiae cln2 rad14 strain, hits give high values
# Outline: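 Growth of compound-exposed yeast (cln2 rad14 genotype) measured and expressed as inhibition relative to vehicle.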
# [7] = at 5.0 µM (retest, dose inferred, filed as 0.5)
# [8] = at 50.0 µM (retest, dose inferred, filed as 5.0)
Structure (SMILES),"growth inhibition [1, 7]","growth inhibition [1, 8]",growth inhibition ([1]; at 50.0 µM),"growth inhibition [2, 7]","growth inhibition [2, 8]",growth inhibition ([2]; at 50.0 µM),"growth inhibition [3, 7]","growth inhibition [3, 8]",growth inhibition ([3]; at 50.0 µM),"growth inhibition [4, 7]","growth inhibition [4, 8]",growth inhibition ([4]; at 50.0 µM),"growth inhibition [5, 7]","growth inhibition [5, 8]",growth inhibition ([5]; at 50.0 µM),"growth inhibition [6, 7]","growth inhibition [6, 8]",growth inhibition ([6]; at 50.0 µM)
CCCCCCC(=O)CCCCCC/C=C\CC1OC(=O)C(N)(CO)C1O (stereo unspecified),34%,98% (active),91.5% (active),45%,99% (active),93.5% (active),43%,98% (active),93.2% (active),80% (active),98% (active),91% (active),58%,98% (active),91.5% (active),–,–,–
CC(=O)Oc1ccc(N2C(=O)C=CC2=O)cc1,86% (active),99% (active),98.8% (active),81% (active),100% (active),99.1% (active),67%,99% (active),52%,87% (active),99% (active),99% (active),41%,100% (active),52.5%,–,–,–
CSc1ccc(NC(=S)SC(C)C)cc1Cl,15%,98% (active),99% (active),1%,99% (active),99.3% (active),19%,99% (active),99.4% (active),-6%,99% (active),99.4% (active),19%,99% (active),99% (active),-32%,97% (active),99% (active)
COc1cc(/C=C2/N=C(c3ccccc3)N(C3=NNC4(C(=O)N3)c3ccccc3-c3ccccc34)NC2=O)ccc1O,4%,3%,36.5%,-1%,7%,-5.05%,–,–,–,-2%,-7%,27.4%,-17%,11%,20.5%,3%,1%,-46.6%
COC(=O)/C=C1/OC(c2ccccc2)=C(Br)C1=O,17%,17%,89.3% (active),11%,11%,91.3% (active),11%,11%,86.5% (active),-2%,-2%,88.5% (active),15%,15%,85.3% (active),-6%,-6%,88.3% (active)
CN(C)C1CCC2C3CCC4=CC(=O)CCC4(C)C3CCC21C (stereo unspecified),2%,28%,77.1% (active),17%,21%,48%,8%,39%,69.5%,2%,-63%,40%,2%,35%,51.7%,–,55%,47.1%
CN(Cc1cc(Br)cc(Br)c1O)Cc1c[nH]c2ccccc12,-1%,8%,68.1%,12%,31%,31.1%,0%,14%,86.4% (active),-4%,-1%,40.9%,36%,48%,74.5% (active),–,–,–
Cc1c(NC(=O)/C(=N/NC(=S)N=N)C2C(=O)CC(C)(C)CC2=O)c(O)c2ccccc2c1O,14%,98% (active),95.3% (active),7%,99% (active),81.2% (active),7%,99% (active),84.8% (active),16%,98% (active),90.9% (active),9%,98% (active),93% (active),-1%,99% (active),47%
CCC[CH2][Sn]([CH2]CCC)([O]C(=O)Cc1ccc(F)cc1)[O]C(=O)Cc1ccc(F)cc1,27%,27%,86.7% (active),–,–,–,27%,27%,83.3% (active),21%,21%,76% (active),14%,14%,76.2% (active),16%,16%,78.1% (active)
CCOC(=O)c1c(Br)c(-c2ccc(Br)cc2)c(Br)n1C,-6%,1%,7.95%,–,–,–,-11%,-1%,-6.25%,-11%,-15%,-7%,-8%,-12%,-10.6%,29%,-25%,24.1%
C[n+]1c(/C=C/c2ccccc2Cl)sc2ccccc21,83% (active),96% (active),97.2% (active),99% (active),99% (active),94.2% (active),–,–,–,98% (active),98% (active),89.5% (active),98% (active),98% (active),98.7% (active),59%,92% (active),98.5% (active)
COC(=O)C1=C(C)NC(C)=C([N+](=O)[O-])C1c1cccc(N=O)c1 (stereo unspecified),22%,68%,74.2% (active),–,–,–,27%,86% (active),89.8% (active),26%,93% (active),90.2% (active),33%,97% (active),84.4% (active),28%,45%,57.2%
Cc1ccc(O)c(Cc2cccc(Cl)c2)c1,-2%,99% (active),99.3% (active),–,–,–,-2%,99% (active),99.5% (active),-22%,99% (active),99.3% (active),0%,99% (active),99.2% (active),-21%,99% (active),99% (active)
CCn1c2ccccc2n2c(=O)cc(-c3ccccc3)c(C#N)c12,7%,2%,27.1%,–,–,–,-12%,0%,33.6%,7%,11%,18.4%,-2%,-4%,24.4%,7%,-9%,12.3%
[O-][n+]1ccc(Br)c(/C=C/c2ccccc2)c1,–,–,–,-5%,32%,18.1%,-2%,23%,20%,-5%,9%,24.6%,2%,79% (active),56.1%,0%,9%,2.3%
CCCCCCCCCCCCNCc1ccc(Cl)c(Cl)c1,72% (active),96% (active),99.8% (active),–,–,–,89% (active),98% (active),99.8% (active),76% (active),96% (active),97% (active),87% (active),96% (active),99.7% (active),58%,90% (active),99.6% (active)
CCOc1c(N=Nc2ccc(Cl)cc2)c(-c2ccccc2)nn1C(N)=S,3%,90% (active),93.4% (active),–,–,–,18%,92% (active),93.9% (active),1%,92% (active),92.4% (active),0%,90% (active),93.1% (active),-13%,87% (active),93.3% (active)
CCN1/C(=C/C=C/C=C\C=C\c2sc3ccc4ccccc4c3[n+]2CC)Sc2ccc3ccccc3c21,28%,68%,49.2%,21%,80% (active),46.8%,–,–,–,34%,65%,30.4%,25%,73% (active),40.6%,48%,65%,54%
CC(CCOP(=O)(O)OCCC(C)CC(C)(C)C)CC(C)(C)C (stereo unspecified),-3%,20%,11.8%,–,–,–,-4%,52%,35.4%,-19%,10%,71.4% (active),3%,19%,47.8%,-2%,45%,51%
CCOC(=O)C1SC(=Nc2ccc(Cl)cc2C)N=C1C (stereo unspecified),–,–,–,25%,97% (active),92.2% (active),32%,99% (active),91.7% (active),24%,98% (active),91.2% (active),35%,98% (active),90% (active),22%,97% (active),90.2% (active)
O=C1C(=C2C(=O)c3ccccc3[N+]2=O)N([O-])c2ccccc21,-2%,36%,69%,–,–,–,-3%,52%,84.3% (active),-6%,31%,57.8%,-5%,56%,85.5% (active),-10%,15%,68%
COc1cc(/C=C/C2=C(C)C(=O)CC(c3cc(OC)c(OC)c(OC)c3)C2C)cc(OC)c1OC (stereo unspecified),2%,-1%,-6.25%,–,–,–,0%,25%,15.4%,-2%,7%,2.1%,0%,-102%,42.6%,-8%,-27%,75.8% (active)
